Experimental findings from the supplement of paper PMC11417369 are described below.

± gives the standard deviation of the averaged measurements. In all, about 25,000 sequences were measured (“ln(normalized median fluorescence intensity)”: median about 10, highest 2% from about 12 on). The entries come from a sample that favours the highest values as a whole.

For the test, the system named is PfAP2-G AP2 domain (GST-tagged). The experiment in a line: gcPBM binding intensity (ln(normalized median fluorescence intensity)); higher = stronger DNA binding. Summed up: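 DNA-binding domains from P. falciparum, fused to GST and produced in E. coli, were put on an Agilent 4 × 180k double-stranded probe array for 1 h in 1× PBS holding 1% milk, 0.2 mg/ml BSA, 0.5% salmon testes DNA and 0.03% Triton X-100. Probes were primer-extended, 36 bp long and drawn from intergenic genomic regions, with negative controls included. After Alexa488 anti-GST antibody detection and a 488 nm scan, binding intensity was set as the highest Masliner-normalised natural-log median intensity across replicate spots of either probe orientation.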
As to “AATAATTCTTAAAGGTGTACAATATGTATATAAGAA [XGTACX_site595]”, the “gcPBM binding intensity (ln)” value was determined as 11.7 ± 0.6.

“AAAATTAATGTTGGTTGTACAAAAATTAAATATGGT [XGTACX_site66]”: the “gcPBM binding intensity (ln)” value stood at 11.3 ± 0.75.

Consider “TTTGTATAATACATGTGTACGTATTTTTATATAAAT [XGTACX_site8656]”, for which the “gcPBM binding intensity (ln)” value came out at 11.6 ± 0.95.

As to “CAACATTTGATAAACACACAGAAGTATAAATATATA [CACACA_site2365]”, the “gcPBM binding intensity (ln)” value came out at 10.24 ± 0.035.

As for “AATAAATAAATAAATAAAACAAAGGGATTACATACA [TGCATGCA_negctrl_site513]”, the “gcPBM binding intensity (ln)” value turned out to be 9.84 ± 0.11. The value for “TAGTTTTCTTAAAGATGTACTTATTAAAAATAAACT [XGTACX_site1001]” was 11.3 ± 1.1; that for “TTATTATAAATGTTTTGTACGTACATCCGAAAATAA [XGTACX_site2175]” was 11.7 ± 1.2; that for “TTTGTTTTATGTGGTTGTACACAAATACAATTTAAA [XGTACX_site5156]” was 11.6 ± 1.1. Under “TTTTTTTTTTTTTTTTGTACTTATAAAAAATTTTTT [XGTACX_site1249]” stands 11.1 ± 0.88; under “TTTTCTTACATGAGTGTACACACTTTTTTTCAGAAA [CACACA_site70]”, 11.6 ± 0.91.

With “TATTATAATTTTATATGTACACATATATAAATATAT [XGTACX_site4054]”, the “gcPBM binding intensity (ln)” value was determined as 11.4 ± 1.1. The value for “TATTTGTGCCAAAAATGAAAAAGTTTGTATAAAACC [CACACA_negctrl_site1406]” was 10.1 ± 0.17; that for “ATCTTTCGTACATGTACACACAGAAAAAAAAAAAAA [CACACA_site2502]” was 11.5 ± 1.

With “CGTTATATATTTTATAGTACTTTTTGTAAATTTTTT [XGTACX_site7682]”, the “gcPBM binding intensity (ln)” value was found to be 11.1 ± 0.67. Consider “AATAAATTATTATGTACACACATAATAGTATATATA [CACACA_site1820]”, for which the “gcPBM binding intensity (ln)” value amounted to 11.4 ± 0.85. Under “ATAAAAATAATATCATGTACATATGTGTATTGTATT [XGTACX_site1768]” stands 11 ± 0.49; under “TTTATTTATTACTAAAGTACTAAATCATATTATTAT [XGTACX_site2574]”, 10.6 ± 0.54. As to “TAAAAATGGGTATGTACACACTTTATTTTTAATACA [CACACA_site5404]”, the “gcPBM binding intensity (ln)” value turned out to be 11.5 ± 0.92. The value for “AACATACAGAAACACACACACACACCCACACCCACA [CACACA_site493]” was 10.4 ± 0.31; that for “AAAATAATATATGTATGTACATATACACATATAGAA [XGTACX_site2218]” was 11.1 ± 0.59; that for “TTATTTTTAACGTACGCACACATATAAATATATTTA [CACACA_site1976]” was 11.5 ± 0.97. “CGGCACATTCTATATACACACATATAAATATATACA [CACACA_site566]”: the “gcPBM binding intensity (ln)” value worked out at 9.97 ± 0.042.

Turning to “AATAGTTATTCCAGGTGTACATAACATATAATTTAC [XGTACX_site1340]”, the “gcPBM binding intensity (ln)” value turned out to be 11.5 ± 0.95.

“TATTATATATATAACTGTACGTTTATAATATAAAAA [XGTACX_site3778]”: the “gcPBM binding intensity (ln)” value worked out at 11.4 ± 1.1. Regarding “ATATATATGTATGTATGTACACACAAAAAATGGAAT [XGTACX_site7879]”, the “gcPBM binding intensity (ln)” value was determined as 11.5 ± 0.79. Under “ATGACGTAGTGGTGTACACACATGGTACCTTTATTC [CACACA_site1547]” stands 11.6 ± 0.84; under “ACAAAATGTAGAAAATGTACAAAATTAACAAAAGAA [XGTACX_site5019]”, 10.7 ± 0.3.

“TAATTTACACCTACGTGTACACACAAAAATATGTTT [XGTACX_site1868]”: the “gcPBM binding intensity (ln)” value stood at 11.6 ± 0.95. The value for “AAATAATTTATAAATAAATACATTGTTACTTTTTCT [GTGCAC_negctrl_site639]” was 9.62 ± 0.29; that for “AATGTACACCCACCCACACACAAACAAATATATATA [CACACA_site5521]” was 11.4 ± 0.92; that for “TAATGTAATACATATTGTACACATACATATATATTT [XGTACX_site7531]” was 11.2 ± 0.71. In the case of “GGTGATATAATATATACATGCACATATATATTATTA [TGCATGCA_site970]”, the “gcPBM binding intensity (ln)” value came out at 9.9 ± 0.042. For the sequence “TACATATACATATACACACACACACCCAAATAAATA [CACACA_site1344]”, the “gcPBM binding intensity (ln)” value is 10.3 ± 0.35. The value for “ATATTAGAAATATGAATAGAAAGAATATATAAGTAT [CACACA_negctrl_site682]” was 9.76 ± 0.37; that for “AATTATTAAATATGTACACACGTACATTTTATAAAT [CACACA_site5341]” was 11.6 ± 1. “GATAACAATATGTGTACACATTTATATCTCCACATA [CACACA_site5442]”: the “gcPBM binding intensity (ln)” value was 11.7 ± 0.83. The value for “AAATATATATATATATATATATATATATATATATAT [CACACA_negctrl_site677]” was 10 ± 1; that for “AAATTAATAAATATTTTTATAAATTATAATATTAAT [GTGCAC_negctrl_site533]” was 9.37 ± 0.16; that for “TAGCGCATAAAAAAAAAAAAATATATACTAATAAAT [GTGCAC_negctrl_site276]” was 9.57 ± 0.071. The value for “TATATTAATATGAAAAGTACACATTCTATATATATA [XGTACX_site929]” was 11.4 ± 0.91; that for “AATAATTGTTATAGTTGTACAATACATATATTACAA [XGTACX_site30]” was 11.3 ± 0.63; that for “TAACATTAAAATAAAAGTACTTAATAATATTAAGTA [XGTACX_site5920]” was 11.1 ± 0.87. In the case of “TACTACACACATTCATGTACTTGATAAATTAATGAT [XGTACX_site6444]”, the “gcPBM binding intensity (ln)” value came to 10.9 ± 0.47. With “TGTTGTATTGAAGCTAAAAAATGAGGCAAAAAAAAA [CACACA_negctrl_site1189]”, the “gcPBM binding intensity (ln)” value is 10.2 ± 0.26. Consider “AAAAAAATAATAAAATGTACAAATAAACACATAAAG [XGTACX_site5102]”, for which the “gcPBM binding intensity (ln)” value was determined as 10.8 ± 0.39.
